# Compound activity deposited in PubChem by National Center for Advancing Translational Sciences (NCATS).
# This is a sample that favours compounds with a hit; in the whole collection about 19% have one here.
# Pf growth 48h: Primary qHTS for delayed death inhibitors of the malarial parasite plastid, 48 hour incubation; actives 5.9% (n = 310,000); AID 504832, 2011; Potency, µM (top dose mostly 28.7 µM), without a hit: at the top dose activity change, negative = inhibition, most hits filed as inhibitors; P. falciparum luciferase growth in erythrocytes, 48 h; note: potency is the fitted concentration of half-maximal effect; % is set by controls: 0 for no effect and ±100 for the full control effect
#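 Parasite viability was followed by luminescence of a genomically integrated firefly luciferase. Cultures held 0.1% parasitemia at 2% hematocrit (final), incubated under 5% CO2 at 37 C.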
# SARS PLpro yeast: qHTS of Yeast-based Assay for SARS-CoV PLP; Potency, µM (titrated, usually from 32.9 µM), without a hit: top-dose activity, positive = growth rescue, hits mostly activators; actives 0.19% (n = 330,000); S. cerevisiae expressing SARS-CoV PLpro, growth rescue; AID 485353, 2010; calls by dose curve; note: potency is the fitted concentration of half-maximal effect; 0% is about no effect; nearly all actives have a fitted effect of over 55% in size
# AMA1 RON2 block: qHTS for Inhibitors of AMA1-RON; Towards Development of Antimalarial Drug Lead: Primary Screen; Plasmodium falciparum AMA1 (3D7) - RON2 peptide interaction; AlphaScreen AMA1-biotinylated RON2 peptide binding; Potency, µM (titrated, usually from 58.2 µM), without a hit: at the top dose activity change, negative = inhibition, hits mostly inhibitors; actives 0.2% (n = 360,000);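 note: potency is the fitted concentration of half-maximal effect; 0% = vehicle wells and -100% = peptide control; nearly all actives have a fitted effect of over 45% in size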
#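 AMA1 (3D7) with his tag at 25 nM final met compounds first, then biotinylated RON2 peptide at 25 nM; detection used donor plus acceptor beads, 10 µg/mL apiece, read by AlphaScreen after 30 min at room temperature.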
# Pf growth 96h: Primary qHTS for delayed death inhibitors of the malarial parasite plastid, 96 hour incubation; Potency, µM (top dose mostly 28.7 µM), without a hit: at the top dose activity change, negative = inhibition, most hits filed as inhibitors; actives 6.9% (n = 320,000); P. falciparum luciferase reporter growth, 96 h; AID 504834, 2011; note: potency is the fitted concentration of half-maximal effect; % is set by controls: 0 for no effect and ±100 for the full control effect
#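 P. falciparum expressing integrated firefly luciferase, in erythrocytes at 2% hematocrit, 0.05% parasitemia, incubated with compounds 96 h at 37 C, 5% CO2. Growth inhibition read as loss of luminescence; two-generation exposure targets delayed-death apicoplast inhibitors.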
# Shiga inhibitor: A qHTS for Small Molecule Inhibitors of Shiga Toxin; inhibition, % at 38.7 µM; AID 2315, 2010; actives 9.2% (n = 290,000); Vero cells, Shiga toxin protein synthesis inhibition reporter; in the data active = inhibition mostly above about 28%, no sharp cut-off; inactive = mostly below about 43%; note: 0% is about no effect
# CHX counter: Cycloheximide Counterscreen for Small Molecule Inhibitors of Shiga Toxin; actives 12% (n = 300,000); max response, %; cell reporter, cycloheximide protein synthesis inhibition counterscreen; in the data active = max response mostly above about 13%, no sharp cut-off; inactive = mostly below about 14%; note: read at 38.3 µM for the half of the compounds with a filed dose; 0% is about no effect
# * marks the source's active call; other numbers are inactive results; i = inactive; u = inconclusive; x = no result given; [ ] = another dose, or the depositor's remark. Unless noted, calls come from the whole dose curve; as a rule, active = well fitted curve in the direction sought with a large enough effect; inconclusive = small, poorly fitted or top-dose-only effect, or another doubt; inactive = no such curve, though single readings can be large; an effect the other way counts as inactive or inconclusive.
SMILES,Pf growth 48h,SARS PLpro yeast,AMA1 RON2 block,Pf growth 96h,Shiga inhibitor,CHX counter
O=C(CNCC1CCCO1)Nc1ccc(N2CCCCCC2)cc1 (stereo not drawn),-8.8%,4.0%,u,0.262µM*,42.9*,22.6*
CCOC(=O)c1ccc(NC(=O)Cn2c(-c3nonc3N)nc3ccccc32)cc1,-18.1%,-0.1%,15.5%,64.3%,-3.1,11.7
Cc1noc(C)c1CSCC(=O)Nc1cc(Cl)ccc1N1CCCCC1,u,-2.3%,-6.7%,6.57µM*,x,x
CC1CCN(C(=O)C(=O)Nc2sc3c(c2C(N)=O)CC(C)(C)OC3)CC1,14.4%,2.4%,61.4%,18.7%,-4.9,-2.5
COc1ccc(C(=O)NCCCc2nc3ccccc3n2Cc2ccccc2C)cc1OC,u,5.3%,-9.6%,9.28µM*,-9.8,-4.6
CC(=O)[C@H]1CC[C@H]2[C@@H]3C=CC4=CC(=O)CC[C@@]4(C)[C@H]3CC[C@]12C,-12.0%[12.8 µM],x,x,-19.5%[12.8 µM],x,x
O=C(O)c1cc(-n2[nH]c(=O)c3ccccc3c2=O)ccc1Cl,12.2%,-2.2%,1.0%,20.2%,148.4*,43.5*
O=C(Cn1c(C(=O)N2CCc3ccccc3C2)cc2sccc21)c1ccccc1,14.7µM*,-0.9%,-20.9%,-4.7%,-3.9,-3.2
Cc1ccc(OCc2cnc(Cl)s2)c(C)c1,22.2%,-0.4%,57.3%,-1.5%,146.3*,36.4*
N#Cc1cccc(C(=O)C(=O)N2CCN(c3ccccc3)CC2)c1,x,x,5.7%,x,x,x
Cn1c(=O)c2c(nc(N/N=C/c3ccncc3)n2Cc2ccccc2)n(C)c1=O,u,0.3%,32.1%,u,14.4,-4.4
COc1ccccc1N(Cc1ccccc1)S(=O)(=O)c1cccc(C(=O)Nc2ccc(C)cn2)c1,4.15µM*,3.5%,3.5%,1.85µM*,x,x
CCN(Cc1nc2ccccc2c(=O)[nH]1)C(=O)C1CC(=O)N(c2cccc3ccccc23)C1 (stereo not drawn),10.4µM*,1.8%,112.9%,u,x,x
CS(=O)(=O)N1CCN(c2nnc(-c3ccccc3)c3ccccc23)CC1,-23.5%,-1.3%,1.1%,-6.7%,-18.9,-4.0
CCOC(=O)N1CCN(C(=O)c2ccc3c(SCC(=O)O)c4c(nc3c2)CCCC4)CC1,-4.6%,8.1%,3.7%,11.7µM*,-9.3,-0.6
CC1=C(C(=O)OC(C)C)C(c2ccc(C)o2)C(C(=O)OC(C)C)=C(C)N1,10.4µM*,-0.5%,-14.6%,u,5.9,1.3
OCCN1CCN(CCCN2c3ccccc3Sc3ccc(Cl)cc32)CC1,11.7µM*,-2.1%,u,6.57µM*,-20.6,-5.6
Cc1noc(C)c1CSc1nnc2cc(C)c3ccccc3n12,22.7%,-3.4%,13.4%,-0.1%,-10.3,-2.0
COc1ccc(N(CN2C(=O)c3ccccc3C2=O)C(=O)C(C)C)cc1,-14.7%,4.3%,-4.4%,u,12.4,21.5*
COc1ccc(Cc2nnc(SCC(=O)c3ccc4c(c3)NC(=O)CO4)o2)cc1,u,0.5%,3.8%,-6.5%,x,x
CC1CN(S(=O)(=O)c2cccc(C(=O)Nc3ccc(S(=O)(=O)Nc4ncccn4)cc3)c2)CC(C)O1 (stereo not drawn),u,0.3%,-2.0%,-4.1%,-10.1,-2.4
COc1ccc(-c2onc3ccc(C(=O)/C=C/N(C)C)cc23)cc1,10.4µM*,-4.0%,1.0%,u,-6.6,-2.7
COc1ccc(CN2CCN(CC(O)Cn3c4ccccc4c4ccccc43)CC2)cc1 (stereo not drawn),3.29µM*,-26.5%,-22.9%,u,-1.8,-1.8
COc1ccc(N(CC(=O)NCc2cccs2)S(=O)(=O)c2ccc(C(C)=O)cc2)cc1,x,x,0.0%,x,x,x
CC1CN(c2ccccc2)CCN1C(=O)c1cc(COc2c(F)cccc2F)on1 (stereo not drawn),-7.1%,-8.2%,-9.8%,19.6%,38.2,-2.0
SMILES,Pf growth 48h,SARS PLpro yeast,AMA1 RON2 block,Pf growth 96h,Shiga inhibitor,CHX counter
Cc1ccc(NC(=O)CC2(CC(=O)O)CCCC2)c(C)c1,2.6%[0.00184 µM],-0.6%,7.8%,4.15µM*,6.6,-4.6
CCC(=O)n1nc(-c2ccc(Cl)cc2)nc1N,25.5%,-2.0%,-21.4%,u,28.1,14.0
CN(C)CC1CCCCC1OC(=O)c1ccc(S(=O)(=O)N(C)c2ccccc2)cc1 (stereo not drawn),7.1%,0.4%,-9.1%,0.0%,-7.7,-0.4
c1cncc(CNCc2ccco2)c1,-8.7%,-0.7%,1.4%,1.6%,-4.9,-3.8
O=C1CSC(c2ccc([N+](=O)[O-])cc2)N1C1CCCCC1 (stereo not drawn),-7.6%,-0.1%,-2.2%,0.465µM*,-8.5,-5.5
CC1=C(C)CC(C(=O)NNC(=O)c2ccccc2)C(C(=O)O)C1 (stereo not drawn),21.4%,4.2%,1.5%,18.6%,79.1*,24.1*
CCOc1ncccc1C(=O)NCC(c1ccco1)N1CCCCC1 (stereo not drawn),x,-7.5%,-8.6%,x,x,x
Cc1ccc(CSCC(=O)N2CCCC2)cc1,21.0%,7.4%,-9.4%,u,86.6,23.7*
CCCNC(=O)Cn1cnc2sc(C(=O)N3CCN(CCC)CC3)c(C)c2c1=O,-0.6%,2.9%,7.7%,0.37µM*,-2.3,-7.8
O=C(O)Cc1ccc2sc(-c3ccccc3)nc2c1,2.4%,-20.9%,0.0%,35.0%,24.0,9.5
COc1cc(O)c(C(CCN2CCCCC2)c2ccc3c(c2)OCO3)c(OC)c1 (stereo not drawn),0.928µM*,-1.7%,-7.8%,0.465µM*,6.7,-1.2
COc1nnc(OC)c2ccccc12,-6.4%,0.6%,4.2%,0.465µM*,13.8,-4.0
CCc1ccc(/C=c2\s/c(=C\C(=O)C(C)(C)C)[nH]c2=O)cc1,3.29µM*,-27.9%,-4.3%,x,-27.9,18.0
COC(=O)c1ccccc1SC1CC(=O)N(c2ccccc2)C1=O (stereo not drawn),-22.4%,-13.7%,10.9%,11.7µM*,57.1*,28.5*
CCOC(=O)c1ccc(NC(=O)CSc2nc3sc(C(=O)O)c(C)c3c(=O)[nH]2)cc1,9.3%,0.9%,1.2%,u,-4.4,-3.9
O=C(Nc1nc2c(Cl)cccc2s1)c1ccc(Br)o1,1.9%,-3.6%,-0.9%,x,16.4,21.6
CCN(Cc1nc2ccccc2c(=O)[nH]1)C(=O)c1cc(C2CC2)nn1-c1ccccc1,u,14.9%,25.4%,9.28µM*,x,x
O=C(O)CCCN=CC1=C(O)CNC1=O,36.2%,0.0%,4.6%,67.5%,15.2,-1.6
Cc1nc2ccc(NC(=S)NC3CC3)cc2nc1C,44.2%,-24.9%,6.6%,57.5%,8.5,19.3*
Cc1ccc(O)c(CNc2nc3ccccc3n2C(C)C)c1,8.28µM*,7.9%,-4.4%,15.4%,11.7,-2.6
Cn1cc(Cl)c(C(=O)N/N=C/c2ccc3c4c(cccc24)CC3)n1,107.5%,22.6%,39.4%,79.6%,60.7*,29.1*
